# Biological target: Left-right determination factor 2 (Homo sapiens) (UniProt O00292)
# Assay: LEFTY2 binders on small-molecule microarrays, primary screen, biochemical, small-molecule microarray, 635 nm fluorescence scan (AID 1110)
# Conditions: LEFTY2 binding, higher = more signal
# Left-right determination factor 2 (Homo sapiens), sequence (O00292 whole entry, looked up): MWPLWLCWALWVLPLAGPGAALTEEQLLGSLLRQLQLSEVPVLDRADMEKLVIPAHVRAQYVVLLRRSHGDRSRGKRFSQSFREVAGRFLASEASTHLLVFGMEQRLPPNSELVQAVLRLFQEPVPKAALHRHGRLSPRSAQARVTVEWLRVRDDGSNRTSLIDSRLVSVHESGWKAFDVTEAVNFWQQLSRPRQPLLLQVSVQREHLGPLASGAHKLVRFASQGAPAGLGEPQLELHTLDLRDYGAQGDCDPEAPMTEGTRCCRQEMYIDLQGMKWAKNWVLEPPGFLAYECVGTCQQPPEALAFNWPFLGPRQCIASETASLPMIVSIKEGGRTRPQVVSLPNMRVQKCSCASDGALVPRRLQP
row,SMILES,composite z-score
1,C[C@@H](c1ccccc1)N1C(=O)[C@H]2[C@H]3[C@H](O)[C@H](O)CC(=NOC[C@@H](O)COCc4ccco4)[C@@H]3CC[C@H]2C1=O,-0.433
2,COc1ccc(O[C@H]2C=C[C@@H](c3ccccc3)O[C@@H]2COC(=O)CCC(C)=NOCC[C@@H]2C=C[C@H](OC(C)=O)[C@@H](COC(C)=O)O2)cc1,0.347
3,O=C1[C@H]2[C@H]3[C@H](O)[C@H](O)CC(=NOC[C@@H](O)COCc4ccco4)[C@H]3CC[C@H]2C(=O)N1c1cccc(Oc2ccccc2)c1,-1.1
4,COC(=O)CC=C[C@@H](C)[C@@H](C=NO[C@@H](C)c1cc(-c2c(C)cc(C)cc2C)no1)OC,-0.627
5,COc1ccc(COC(=O)NN=C2C[C@@H](O)[C@@H](O)[C@@H]3[C@@H]4C(=O)N(Cc5ccc6c(c5)OCO6)C(=O)[C@@H]4CC[C@@H]23)cc1,-0.218
6,C[C@@H]1CCC2C(=O)N(Cc3ccccc3)C[C@@H](O)CN2[C@H]1c1ccc(Br)cc1 (some centres not stated),0.149

# Biological target: Calmodulin-1 (Homo sapiens) (UniProt P0DP23)
# Assay: CALM1 binders on microarrays, EGTA buffer, profiling panel, biochemical, small-molecule microarray, Cy5-labelled CALM1 (AID 1111);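 further: labelled calmodulin applied in Tris saline Tween buffer holding calcium plus EGTA and DTT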
# Conditions: Cy5-CALM1 binding fluorescence, higher = more signal
row,SMILES,composite z-score
1,COC(=O)[C@H](C)NC(=O)CCC1CC(OC(=O)NCCc2ccc(F)cc2)CC2(CCCC(COC(=O)NCCc3ccc(Cl)cc3)O2)O1 (some centres not stated),0.922
2,C=COC[C@H]1CN2[C@@H](CC[C@@H](C)[C@@H]2c2ccc(Br)cc2)C(=O)O1,0.537
3,CN1C(=O)C2C=CC(C(O)c3ccc(Br)cc3)N(N(c3ccccc3)c3ccccc3)C2C1=O (configuration not stated),1.16
4,COC(=O)[C@H](C)NC(=O)[C@@H](C)CO,0.601
5,O=C1[C@H]2[C@H]3[C@H](O)[C@H](O)CC(=NOCc4ccccc4)[C@@H]3CC[C@H]2C(=O)N1Cc1ccccc1,0.675
6,CC(C)[C@@H](OCc1ccccc1)[C@H](C)C=NOC[C@@H](C)[C@H](OCc1ccccc1)C(C)C,0.148
7,CCOC(=O)[C@H](Cc1ccccc1)NC(=O)CCC1CC(OC(=O)NCc2ccc3c(c2)OCO3)CC2(CCCC(COC(=O)NCC3CCCCC3)O2)O1 (some centres not stated),0.433
8,COC(=O)[C@@H]1CC[C@H](C)[C@@H](c2ccc(C)cc2)N1C(=O)c1ccc(C=NOC[C@@H](O)COCc2ccco2)cc1,-1.22
9,Cc1cc2c(nc1C)CCCN2CC(O)CN1CCN(C)CC1 (configuration not stated),-0.441
10,C=C(CCCC)C(=O)CC[C@@H](OC(C)=O)c1cccc(OCCO)c1,-0.602
11,CCOC(=O)[C@H](Cc1ccccc1)NC(=O)CCC1CC(OC(=O)NCc2ccc3c(c2)OCO3)CC2(CCCC(COC(=O)NCC(c3ccccc3)c3ccccc3)O2)O1 (some centres not stated),-0.198
12,C#CCCCON=C1C[C@@H](O)[C@@H](O)[C@@H]2[C@@H]3C(=O)N(c4cccc(Oc5ccccc5)c4)C(=O)[C@@H]3CC[C@@H]12,0.298
13,CC(C)CON=C1C[C@@H](O)[C@@H](O)[C@@H]2[C@@H]3C(=O)N(C[C@@H]4CCCO4)C(=O)[C@@H]3CC[C@H]12,0.0832
14,CCN1C(=O)[C@H]2[C@H]3[C@H](O)[C@H](O)CC(=NO[C@@H]4O[C@H](CO)[C@@H](O)[C@H](O)[C@H]4O)[C@@H]3CC[C@H]2C1=O,-0.665
15,COc1ccc(-c2ccc3c(n2)CCCN3CC(O)CN2CCCc3nc(C)c(C)cc32)cc1 (configuration not stated),0.0025
16,CO[C@H]1O[C@H](CO)[C@@H](OC(=O)Nc2ccc3c(c2)OCO3)[C@H](OC(=O)Nc2ccccc2-c2ccccc2)[C@@H]1OC(=O)Nc1ccccc1-c1ccccc1,1.6
17,COC(=O)CC1OC1[C@H](C)[C@@H](OC)C(C)C (some centres not stated),-0.723
18,CO[C@@H]1COC(=O)CC=C[C@@H](C)[C@@H]2C=C[C@H](O)[C@@H](COC(=O)[C@H](C)NC(=O)CC=C[C@H]1C)O2,-1.52

row,SMILES,composite z-score
1,N#Cc1ccc(NN2C(C(O)c3cc(C(F)(F)F)cc(C(F)(F)F)c3)C=CC3C(=O)N(c4ccccc4)C(=O)C32)cc1 (configuration not stated),2.44
2,CCOC(=O)NN=C1C[C@@H](O)[C@@H](O)[C@@H]2[C@@H]3C(=O)N(C[C@@H]4CCCO4)C(=O)[C@@H]3CC[C@@H]12,-0.375
3,COCCOC(=O)N1C(=O)[C@@]2(c3cc(C#CC4(O)CCCCCC4)ccc31)[C@H](C(=O)N1CCN(c3ncccn3)CC1)[C@H]1C(=O)O[C@H](c3ccccc3)[C@H](c3ccccc3)N1[C@@H]2c1ccc(OCCO)cc1,0.942
4,C=CC[C@]1(C(=O)NCc2ccccc2)N=C(c2ccc(OCCCO)cc2)O[C@H]1c1ccccc1,0.392
5,COc1ccc(O[C@H]2C=C[C@@H](c3ccccc3)O[C@@H]2COC(=O)CCC(C)=NOC(C)CN2CCCCc3nc(C)c(C)cc32)cc1 (some centres not stated),-0.959
6,CO[C@@H]1COC(=O)CC=C[C@@H](C)[C@@H]2C=C[C@@H](O)[C@@H](COC(=O)CC=C[C@H]1C)O2,-1.24
7,CCOC(=O)[C@H](Cc1ccccc1)NC(=O)CCC1CC(OC(=O)NCCc2ccc(F)cc2)CC2(CCCC(COC(=O)NCC(c3ccccc3)c3ccccc3)O2)O1 (some centres not stated),0.53
8,C[C@H]1CC[C@@H](C(=O)O)N[C@@H]1c1ccc(C#CCN(C)C)cc1,-0.263
9,O=C1NC(=O)C2C1C=CC(C(O)Cc1ccccc1)N2Nc1ccccn1 (configuration not stated),0.0084
10,CCOC(=O)CCN1C(=O)[C@H]2[C@H]3[C@H](O)[C@H](O)CC(=NOC[C@@H](O)COCc4ccco4)[C@@H]3CC[C@H]2C1=O,0.2
11,CC(C)(C)N1C(=O)[C@H]2[C@H]3[C@H](O)[C@H](O)CC(=NOCc4ccccc4)[C@@H]3CC[C@H]2C1=O,-0.266
12,COC(=O)[C@@]1(Cc2ccccc2)[C@H]2c3cc(C(=O)N4CCCC4)n(Cc4ccccn4)c3C[C@H]2CN1C(=O)c1ccccc1,1.45
13,C[C@@H](c1ccccc1)N1C(=O)[C@H]2[C@H]3[C@H](O)[C@H](O)CC(=NOC[C@@H](O)COCc4ccco4)[C@@H]3CC[C@H]2C1=O,-0.495
14,COc1ccc(O[C@H]2C=C[C@@H](c3ccccc3)O[C@@H]2COC(=O)CCC(C)=NOCC[C@@H]2C=C[C@H](OC(C)=O)[C@@H](COC(C)=O)O2)cc1,-1.02
15,O=C1[C@H]2[C@H]3[C@H](O)[C@H](O)CC(=NOC[C@@H](O)COCc4ccco4)[C@H]3CC[C@H]2C(=O)N1c1cccc(Oc2ccccc2)c1,-0.876
16,COC(=O)CC=C[C@@H](C)[C@@H](C=NO[C@@H](C)c1cc(-c2c(C)cc(C)cc2C)no1)OC,-0.908
17,COc1ccc(COC(=O)NN=C2C[C@@H](O)[C@@H](O)[C@@H]3[C@@H]4C(=O)N(Cc5ccc6c(c5)OCO6)C(=O)[C@@H]4CC[C@@H]23)cc1,-0.389
18,C[C@@H]1CCC2C(=O)N(Cc3ccccc3)C[C@@H](O)CN2[C@H]1c1ccc(Br)cc1 (some centres not stated),0.102

# Source: PubChem BioAssay
